The text below walks through data of PubChem BioAssay.

Test [1] can be described thus: compounds altering viability of human ES cells (AID 493140; call rule not given here;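 further: cells exposed to compounds for four days before counting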). Particulars: human embryonic stem cell survival screen; stronger effect = higher value.
The nature of test [2]: P. berghei load reduction in hepatocytes – cell-based, HepG2, luciferase luminescence, HepG2 viability, primary screen (AID 624349; in the data active means parasite load remaining mostly below about 12%, no sharp cut-off; inactive means mostly above about 10%;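 further: 100% = mean of DMSO negative control wells on the same plate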). The settings on record: P. berghei liver stage in HepG2, luciferase luminescence, concentration not given here; parasite load remaining: stronger effect = lower value; viability: measured here: HepG2 viability without parasites.
Test [3] in a line: Wnt pathway potentiators raising nuclear beta-catenin – imaging, WNT3A-conditioned medium, mouse C2C12, NPC library, primary screen (AID 1117326; in the data active means nuclear beta-catenin stimulation mostly above about 4.2%, no sharp cut-off; inactive means mostly below about 10%). Particulars: stronger effect = higher value.
Test [4] can be described thus: stimulators of insulin release from INS-1E, primary screen, cell-based, 5 mM glucose, NPC library (AID 1117329;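 active means compound raises insulin release from rat beta cells at 5 mM glucose, no numeric limit stated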). The settings on record: rat INS-1E insulin secretion, at 10 µM, stronger effect = higher value.
Test [5] can be described thus: growth inhibition of GSK3B-pretreated HCT116 cells – cell-based, CellTiter-Glo, 0.2 to 20 µM (AID 1117336;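 active means compounds lowering colon cancer cell viability after pretreatment blocking the GSK3B kinase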). The settings on record: HCT116 viability after GSK3B inhibitor, at 20 µM, stronger effect = higher value. Background: In ATP-based viability assays light output follows the ATP content of the culture.
Test [6] in a line: inhibition of endothelial tube formation, primary screen, imaging, VEGF stimulated, CD31 staining, tube area, NPC library (AID 1117340;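 active means compound that reduces growth-factor-driven endothelial tube area in a mixed cell culture, no cutoff stated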). The settings on record: VEGF-stimulated ADSC/ECFC co-culture, at 10 µM, stronger effect = higher value.
A short description of test [7]: GLP1 release stimulators, primary, NCI-H716, NPC library (AID 1117341;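 active means compound raises GLP1 secretion from the human gut endocrine cells, with no numeric limit stated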). The settings on record: NCI-H716 cells, at 10 µM, stronger effect = higher value.
The nature of test [8]: HCT116 colon cancer cell growth inhibition, primary screen, CellTiter-Glo luminescence, NPC library (AID 1117342;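 active means compounds that lower survival of HCT116 colon cancer cells in the luminescence readout, no numeric limit stated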). The settings on record: at 20 µM (top of the series).
Test [9] can be described thus: reduced SW480 viability measured with CellTiter-Glo, NPC library, primary (AID 1117343;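 active means compounds that lower viability of the colon cancer cells in the luminescence readout, with no numeric limit stated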). The settings on record: CellTiter-Glo luminescence; at 20 µM (top of the series) unless noted.
Test [10] is described as follows: NPC library primary testing for decreased DLD-1 cell viability via CellTiter-Glo (AID 1117346;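 active means compounds that lower survival of DLD-1 colon cancer cells in the luminescence readout, no cutoff given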). Particulars: DLD-1 viability, CellTiter-Glo luminescence; at 20 µM (top of the series).
Test [11] can be described thus: EMT-state selective cytotoxicity in co-culture – imaging, PC-3E GFP, TEM4-18 mCherry, primary screen (AID 1345086;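 active means compounds killing one labelled cell type while sparing the other, by normalised counts and ratio limits, not self-fluorescent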;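 on all read-outs here: cells exposed to compound for 72 h before imaging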;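 on red/green cell ratio (normalised): normalised mesenchymal count divided by normalised epithelial count so high means epithelial killing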). Particulars: PC-3E GFP / TEM4-18 mCherry co-culture, imaging cell counts, at 1 µM; for red/green cell ratio (normalised): actives lie on both sides, counts scaled to control wells, 1 = unselective.
Test [12] in a line: viability loss with induced miR-34 in A549 – imaging, A549 dox-inducible miR-34, nuclei and caspase counts, primary screen (AID 1347080). The settings on record: A549 miR-34 inducible, Hoechst nuclei count, 48 h.
Test [13] can be described thus: MELAS cybrid and Rieske KO viability enhancers – cell-based, MELAS cybrids, Rieske KO mouse fibroblasts, CellTiter-Glo, primary screen (AID 1508586;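 active means mean z-score across replicates of 1.96 or higher in either the MELAS or the Rieske mutant cell line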;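 further: z relative to plate mean and SD of compound and empty wells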). The settings on record: low glucose.
Test [14] has as its target NAD(+) hydrolase SARM1 (Homo sapiens) (UniProt Q6SZW1). The test can be described thus: blocking NAD cleavage by SARM1 SAM-TIR – cell lysate, NAD-Glo luminescence (AID 1508614;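 active means compound whose remaining NAD level is above about 45 nM, limit read from the data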). The settings on record: SAM-TIR HEK293T lysate NADase, at 1 µM, stronger effect = higher value.
Where [15] appears, read: measured here: epithelial PC-3E GFP cell survival.
Setting [16] is: measured here: mesenchymal TEM4-18 mCherry cell survival.
The mark [17] stands for this setting: stronger effect = lower value, cell number ratio, induced over uninduced.
The mark [18] stands for this setting: measured here: relative caspase fold change +Dox/-Dox.
[19] abbreviates: measured here: total cells with miR-34 induction, stronger effect = lower value.
[20] abbreviates: measured here: total cells without miR-34 induction.
Where [21] appears, read: MELAS cybrid survival, CellTiter-Glo 48 h, stronger effect = higher value.
The mark [22] stands for this setting: Rieske KO mouse fibroblast survival, CellTiter-Glo 72 h.

“And” between values parts separate entries of the source, which are not always exact repeats. Equal values may be shown once. The source made the active and inactive calls.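 How the source made its calls, unless noted: active means compounds whose cell count with miR-34 switched on is under 0.7 times the count with it off; inactive means the rest.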

Sequence of NAD(+) hydrolase SARM1 (Homo sapiens) (Q6SZW1 whole entry, looked up): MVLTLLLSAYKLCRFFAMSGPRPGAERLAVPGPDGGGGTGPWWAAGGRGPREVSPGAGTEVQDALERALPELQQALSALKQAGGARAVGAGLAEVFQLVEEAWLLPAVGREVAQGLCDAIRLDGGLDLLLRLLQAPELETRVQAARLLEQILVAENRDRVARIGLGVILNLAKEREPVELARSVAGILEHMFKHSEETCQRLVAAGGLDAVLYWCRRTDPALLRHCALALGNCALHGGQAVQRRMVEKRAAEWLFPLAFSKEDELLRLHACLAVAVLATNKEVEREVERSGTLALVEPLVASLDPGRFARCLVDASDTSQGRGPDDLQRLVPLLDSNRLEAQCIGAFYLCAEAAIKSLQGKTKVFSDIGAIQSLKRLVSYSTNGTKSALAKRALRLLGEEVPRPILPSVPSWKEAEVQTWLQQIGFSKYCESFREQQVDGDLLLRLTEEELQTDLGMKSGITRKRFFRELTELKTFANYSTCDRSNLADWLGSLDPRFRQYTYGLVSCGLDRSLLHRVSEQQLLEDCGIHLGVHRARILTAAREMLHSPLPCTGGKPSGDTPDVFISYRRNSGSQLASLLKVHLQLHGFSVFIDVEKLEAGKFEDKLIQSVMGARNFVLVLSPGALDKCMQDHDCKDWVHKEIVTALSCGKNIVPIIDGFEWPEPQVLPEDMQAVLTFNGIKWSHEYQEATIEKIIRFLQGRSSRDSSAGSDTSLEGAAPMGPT

Take `CCCNC(C)(C)COC(=O)c1ccccc1`: the survival in test [1] is 15.2 (inactive). Moreover, the parasite load remaining in test [2] was 69.3% (inactive). Moreover, the viability in test [2] turned out to be 69.4%. Also, the nuclear beta-catenin stimulation was 0.1% (inactive) in test [3] (at 10 µM) and 0.2% in test [3] (stimulation, at 2 µM). The insulin secretion stimulation in test [4] is 4.2% (inactive). Moreover, the viability decrease in [5] is 0.2% (inactive). Also, in test [6], the tube area decrease was 6.5% (inactive). In addition, in test [7], the GLP1 secretion stimulation is 4% (inactive). Further, the inhibition of viability in [8] is -3.5% (inactive). Moreover, the figures for the viability decrease (inhibition) in test [9] and in [10] were 42.3% (inactive) and 25.6% (inactive), respectively. The red/green cell ratio (normalised) in test [11] is 1.13 (inactive). The normalised cell number was 1.15 in [11] (setting [15]) and 1.29 in test [11] (setting [16]). For the same compound, the fold change in test [12] (setting [17]) is 0.976 (inactive); in [12] (setting [18]), 0.64. Moreover, the cell count in test [12] (setting [19]) amounted to 9410; in test [12] (setting [20]) it was 9640. For the same compound, the z-score in test [13] (setting [21]) was -0.122 (inactive); in test [13] (setting [22]) it was -0.0308. Further, in test [14], the remaining NAD was 10 nM (inactive).

Consider `CN(C/C=C/c1ccccc1)Cc1cccc2ccccc12`, for which, in [1], the survival was 21.7 (inactive). Besides, the parasite load remaining in [2] is 71.6% (inactive). Moreover, the viability in test [2] was determined as 71.3%. Besides, the nuclear beta-catenin stimulation in test [3] (at 10 µM) was 2.1% (inactive); in test [3] (stimulation, at 2 µM), 1.8%. The insulin secretion stimulation in test [4] is 14.3% (inactive). Also, in [5], the viability decrease is 86.7% (active). Besides, in [6], the tube area decrease was -3.5% (inactive). The GLP1 secretion stimulation in [7] was 0.7% (inactive). Moreover, the inhibition of viability in test [8] was 85.3% (active). The viability decrease (inhibition) in test [9] was 95.4% (active); in test [10], 74.5% (active). In addition, in test [11], the red/green cell ratio (normalised) is 1.01 (inactive). Moreover, the normalised cell number in [11] (setting [15]) worked out at 1.19; in test [11] (setting [16]), 1.2. For the same compound, the results for the fold change in test [12] (setting [17]) and in test [12] (setting [18]) were 0.954 (inactive) and 0.94, respectively. The figures for the cell count in test [12] (setting [19]) and in test [12] (setting [20]) were 8810 and 9230, respectively. Also, the z-score is -0.0397 (inactive) in test [13] (setting [21]) and -0.28 in test [13] (setting [22]). Further, in test [14], the remaining NAD is 10 nM (inactive).

Take `CC(=O)CC(c1ccc([N+](=O)[O-])cc1)c1c(O)c2ccccc2oc1=O` (stereo not given): in test [1], the survival is 21.3 (inactive). In [2], the parasite load remaining was 45.5% (inactive) and 55% (inactive). Besides, in test [2], the viability was 108% and 91.9%. For the same compound, the nuclear beta-catenin stimulation in test [3] (at 10 µM) is -1.1% (inactive); in [3] (stimulation, at 2 µM), -1.3%. For the same compound, the insulin secretion stimulation in test [4] is 0.6% (inactive). Further, in test [5], the viability decrease is -2.5% (inactive). Further, the tube area decrease in test [6] was -40.9% (inactive). Besides, the GLP1 secretion stimulation in test [7] is -5.1% (inactive). Further, the inhibition of viability in test [8] is 4.3% (inactive). The viability decrease (inhibition) was 21.6% (inactive) in [9] and 4.6% (inactive) in test [10]. In test [11], the red/green cell ratio (normalised) is 0.82 (inactive). The normalised cell number was 1.28 in [11] (setting [15]) and 1.05 in test [11] (setting [16]). Further, the results for the fold change in [12] (setting [17]) and in [12] (setting [18]) were 0.921 (inactive) and 1.68, respectively. The cell count was found to be 7660 in test [12] (setting [19]) and 8320 in [12] (setting [20]). Moreover, the z-score is 0.273 (inactive) in test [13] (setting [21]) and 0.192 in test [13] (setting [22]). Besides, in test [14], the remaining NAD was 10 nM (inactive).

As for `O=C(O)c1cc(-c2ccccc2)nc2ccccc12`, the nuclear beta-catenin stimulation in test [3] (at 10 µM) is 2.1% (inactive); in test [3] (stimulation, at 2 µM) it was 0.6%. The insulin secretion stimulation in test [4] was -1.6% (inactive). In [5], the viability decrease is 5.55% (inactive). Moreover, in test [6], the tube area decrease is 1.3% (inactive). In addition, the GLP1 secretion stimulation in test [7] is 4.2% (inactive). In [8], the inhibition of viability is -8.1% (inactive). In addition, the viability decrease (inhibition) was 27.9% (inactive) in test [9] and 8.8% (inactive) in test [10]. Moreover, in [11], the red/green cell ratio (normalised) was 0.87 (inactive). In addition, the results for the normalised cell number in test [11] (setting [15]) and in test [11] (setting [16]) were 0.9 and 0.78, respectively. Besides, the fold change was 0.909 (inactive) and 0.965 (inactive) in test [12] (setting [17]); 0.94 and 1.19 in test [12] (setting [18]). Besides, the cell count is 8690 and 8580 in [12] (setting [19]); 9560 and 8890 in [12] (setting [20]). Besides, the z-score is -0.261 (inactive) in [13] (setting [21]) and -0.139 in test [13] (setting [22]). Further, in [14], the remaining NAD is 10 nM (inactive).

The term viability denotes a read-out of living cells in per cent, often relative to untreated cells.
